# PubChem BioAssay AID504707 (The Scripps Research Institute Molecular Screening Center, 2011)
# In all, about 340,000 compounds went through this assay and about 280 (0.082%) were called active. This excerpt belongs to a sample that is enriched for actives. A number with no mark means an inactive call.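 How the source made its calls: active means percent activation above the mean of all tested compounds plus 3 SD (cut at about 19% in these data); inactive means the rest.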
# Target: cAMP-dependent protein kinase type I-alpha regulatory subunit (Bos taurus) + cAMP-dependent protein kinase catalytic subunit beta (Mus musculus) (UniProt P00514+P68181)
# Assay: activators of PKA-R1A holoenzyme, primary screen, biochemical, fluorescence polarization, Cy5-IP20, bovine R1A, mouse PKAc (AID 504707);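 further: higher means more PKAc released from R1A so a rise in polarization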
# Details: PKA-R1A dissociation, at 11.4 µM, stronger effect = higher value, scaled: DMSO 0%, 113 µM cGMP 100%
row,SMILES,activation
1,COc1ccc(CN2CC(C(=O)NC3CCCCC3)CC2=O)cc1 (configuration not stated),6.81%
2,COc1ccc(NS(=O)(=O)c2ccc(NC(=O)c3ccc(N(C)S(C)(=O)=O)cc3)cc2)cc1,9.45%
3,Cc1cc(C)c(C#N)c(SCC(=O)NN2CC(=O)N(c3ccccc3F)CC2=O)n1,-8.96%
4,CN(C(=O)CSc1nnc(Nc2ccccc2)s1)C1CCS(=O)(=O)C1 (configuration not stated),19.6% (active)
5,CCc1noc(C)c1C(=O)OCC(=O)c1ccc(NC(=O)CC(C)C)cc1,-17.9%
6,O=C(Nc1ccc2c(c1)[C@@H]1C[C@@H](CC(=O)N3CCCCC3)O[C@@H](CO)[C@@H]1O2)NC1CCCCC1,19.6% (active)
7,CC1CC(NC(=S)N(C)C)CC(C)(C)C1 (configuration not stated),7.75%
8,CN(C)C(CNC(=O)c1cccc(S(=O)(=O)N2CCc3ccccc3C2)c1)c1ccccc1 (configuration not stated),-0.91%
9,CCCCCC(=O)N1C[C@H](O)[C@@H](n2cc(COC(=O)c3ccccc3)nn2)C[C@@H]1c1ccc(C)cc1,1.28%
10,COc1cc(Br)c(-c2sc(Nc3ccccc3)n[n+]2-c2ccccc2)cc1OC,-4.44%
11,N#Cc1ccc(OCC(=O)Nc2nc(-c3ccccn3)cs2)cc1,8.97%
12,N#Cc1ccccc1CN1C(=O)S/C(=C/c2cccn2-c2cccc(C(=O)O)c2)C1=O,26.4% (active)
13,C[C@H](CO)N1C[C@H](C)[C@@H](CN(C)Cc2ccc3c(c2)OCO3)OCc2cnnn2CCCC1=O,-8.89%
14,Cc1ccc(S(=O)(=O)NN=C2CC(C)(C)CC(=O)C2(C)C)cc1,-0.8%
15,CCOC(=O)C=Cc1ccc(C(=O)OCC)[nH]1,1.4%
16,CC1(c2cccc(N)c2)OCCO1,-5.54%
17,CC(OC(=O)c1cccnc1Cl)C(=O)NC1CCCCC1 (configuration not stated),0.33%
18,CCOc1ccc(C(=O)Nc2ccc(S(=O)(=O)Nc3cc(C)on3)cc2)cc1,3.9%
19,O=Cc1cn(CCOc2ccc(F)cc2)c2ccccc12,1.87%
20,COc1ccc(NC(=O)c2ccc(C#CC(C)(C)O)cc2)cc1,23.1% (active)
21,CCc1ccc(OC(C)C(=O)Nc2ccc(S(=O)(=O)Nc3cc(C)on3)cc2)cc1 (configuration not stated),-6.6%

row,SMILES,activation
1,CCN(CC)C(=O)C1=C(C)N(Cc2ccc(C(C)(C)C)cc2)C(=O)C(CC(=O)NCc2cccc3ccccc23)C1 (configuration not stated),-15.8%
2,CCOc1cc(C(=O)Nc2c(C)ccc3nsnc23)cc(OCC)c1OCC,19.5% (active)
3,COc1cccc(NC(=O)Nc2ccc(F)cc2)c1,9.12%
4,Cc1cc(C)c2c(=O)n3c(nc2c1)C(CC(C)C)NC(=O)c1cc2ccccc2cc1-3 (configuration not stated),-8.23%
5,Cc1ccc(-c2ccc(CN3C(C(C)C)C(=O)N(Cc4cn(CCC5OCCCO5)nn4)CCS3(=O)=O)cc2)cc1 (configuration not stated),-3.03%
6,Cn1nnnc1NCc1ccc(Cl)c(Cl)c1,-9.38%
7,Cc1ccc2nsnc2c1NC(=O)c1ccccc1[N+](=O)[O-],-6.39%
8,C#CCN(C[C@H]1[C@H](OC(=O)NC2CCCC2)[C@H](OC(=O)NC2CCCC2)C[C@H]2C(=O)N(c3ccccc3)C(=O)[C@@H]12)S(=O)(=O)c1ccc(C)cc1,7.98%
9,C#CCN(C[C@@H]1[C@@H](OC(=O)NC2CC2)[C@@H](OC(=O)NC2CC2)Cn2c(=O)ccc(=O)n21)S(=O)(=O)c1ccc(C)cc1,-6.57%
10,CN(C)c1ccc(NC(=O)CSc2n[nH]c(-c3ccco3)n2)cc1,7.46%
11,O=C(COC(=O)c1cccc(Cl)c1Cl)NC1CCCCCC1,-4.58%
12,CCCCN=C(N)/C(C(=O)OCC)=C(\O)c1ccc(OC)cc1,-0.11%
13,COc1ccc(CN2C(=O)C(CC(=O)NCCCCc3ccccc3)CC(C(=O)N3CCOCC3)=C2C)cc1 (configuration not stated),-0.11%
14,CC(=O)N1CCc2cc(S(=O)(=O)NC3CCCCC3)ccc21,5.76%
15,Cc1ccc(NC(=O)Cn2sc3ccccc3c2=O)cc1,8.53%
16,CCC(=O)N1CCc2cc(S(=O)(=O)CCC(=O)N3CCN(c4ccccc4F)CC3)ccc21,2.69%
17,COc1ccc([C@H]2C[C@@H](n3cc(COC(=O)c4ccccc4)nn3)[C@H](O)CN2C(=O)c2cccs2)cc1,-9.97%
18,COc1ccc(C=C2CCC3C(CCCC34OCCO4)C2=O)cc1 (configuration not stated),-11.2%
19,COc1ccc(S(=O)(=O)N2CCC(C(=O)NCCC(=O)Nc3ccccc3OC)CC2)cc1,-8.6%
20,O=C(COc1ccc(S(=O)(=O)N2CCCC2)cc1[N+](=O)[O-])N1CCCCC1,-0.2%
21,O=C(Nc1cccc(C(=O)O)c1)/C(=C\c1ccccc1)NC(=O)c1ccc(Br)o1,3.24%

row,SMILES,activation
1,C[C@H]1CN(c2ccc(Br)cc2)C(=O)[C@@H]1CC(=O)Nc1ccc(Br)cc1,-2.37%
2,CC(C)NC(=O)Nc1ccc2c(c1)C(=O)N([C@H](C)CO)C[C@H](C)[C@@H](CN(C)Cc1ccc(C(F)(F)F)cc1)OCCCC[C@@H](C)O2,3.01%
3,O=C(Nc1ccc(Cl)cn1)c1ccccc1-c1ccccc1,-2.35%
4,COn1c(=O)c(=O)n(OC)c2ccccc21,-14.3%
5,Cc1onc(-c2ccccc2)c1-c1nnc(COC(=O)c2ccc(N(C)C)cc2)o1,11.8%
6,O=C(CNC(=O)N1CC(=O)Nc2ccccc21)Nc1ccc(Br)cc1F,-0.99%
7,O=C(ON=C1CCN(S(=O)(=O)c2ccccc2)CC1)c1ccc(Cl)cc1,6.75%
8,CCN(CC)C(=O)C1=C(C)N(Cc2ccc(F)cc2)C(=O)C(CC(=O)NC2CCCC2)C1 (configuration not stated),12.1%
9,CCOC(=O)C1CCN(C(=O)c2ccc3c(=O)n4nc(Nc5ccccc5CC)sc4nc3c2)CC1,-0.99%
10,Cc1noc(C)c1S(=O)(=O)N(C)C[C@H]1OCCCC[C@@H](C)Oc2ccc(NC(=O)CCCN(C)C)cc2C(=O)N([C@H](C)CO)C[C@@H]1C,-9.82%
11,CC(C)c1cc(C(=O)N(C)C2CCCN(Cc3ccccc3F)C2)n(C)n1 (configuration not stated),-3.3%
12,c1ccc(Cn2nnc3c(NCC4CC4)ncnc32)cc1,5.88%
13,COc1ccc(S(=O)(=O)N(C)C)cc1NC(=O)COC(=O)c1n[nH]c2ccccc12,0.55%
14,COc1ccc(CNc2nnnn2C)cc1,19.2% (active)
15,O=C(NCC(F)(F)F)c1ccc(S(=O)(=O)NCCc2ccc3c(c2)OCCO3)cc1,-0.03%
16,O=C1CC[C@@H](C(=O)N2CSC[C@@H]2C(=O)Nc2ccc(C(F)(F)F)cc2)N1,0.56%
17,Cn1c(CCN2CCN(c3ccccn3)CC2)nc2cc(NS(=O)(=O)c3ccc(F)cc3)ccc21,-5.08%
18,Cc1ccc(CCNC(=O)CN2C(=O)CSc3ccc(S(=O)(=O)N4CCOCC4)cc32)cc1,-7.23%
19,CCOC(=O)c1c(NC(=S)SC)sc(C(=O)N2CCc3ccccc3C2)c1C,-7.69%
20,CCOc1ccc(CCNC(=O)COC(=O)c2ccc(C)c(S(=O)(=O)N3CCOCC3)c2)cc1OCC,-10.3%
21,CC(C)CCNc1nc(N2CCCC2)c2c(c1C#N)CCN(C)C2,6.18%

row,SMILES,activation
1,NS(=O)(=O)c1ccc(CNC(=O)c2cc(S(=O)(=O)N3CCOCC3)ccc2N2CCCC2)cc1,-1.96%
2,CC1(C)NC(=O)N(CC(=O)Nc2ccc(-c3ccccc3)cc2)C1=O,-8.93%
3,Cc1cccc(S(=O)(=O)N(C)C[C@H]2OCc3cnnn3CCCC(=O)N([C@@H](C)CO)C[C@H]2C)c1,7.92%
4,COCCCN1C(=O)C(CC(=O)NCc2cccs2)CC(C(=O)N2CCOCC2)=C1C (configuration not stated),-6.5%
5,Cc1ccnc(SC2CC(=O)N(c3ccccc3)C2=O)n1 (configuration not stated),8.38%
6,O=C(NCCOc1ccccc1)c1ccccc1F,-12.1%
7,CC1C(=O)N(Cc2cn(CC3CCCCC3)nn2)CCS(=O)(=O)N1Cc1ccc(-c2cccc(N(C)C)c2)cc1 (configuration not stated),-4.48%
8,Cc1cc(/C=C2/SC(=O)N(CC(=O)N3CCCC3)C2=O)c(C)n1C,-2.71%
9,COCCNC(=O)CSc1nc(N)c(NC(=O)c2ccco2)c(=O)[nH]1,5.93%
10,COc1ccc(C(CNC(=O)CSc2ccccc2)N2CCOCC2)cc1 (configuration not stated),-7.96%
11,O=S1(=O)CCN(C2CCCCCCCCCCC2)CC1,7.32%
12,CSCCC1NC(=O)N(CC(=O)Nc2cccc(S(=O)(=O)N3CCCCCC3)c2)C1=O (configuration not stated),4.33%
13,Nc1nonc1-n1nnc(C(=O)N/N=C/c2ccc(Cl)cc2)c1-c1ccc2c(c1)OCO2,-7.77%
14,O[C@H]1CN(Cc2cccs2)[C@@H](c2ccc(Cl)cc2)C[C@@H]1n1cc(C2CC2)nn1,-6.87%
15,C[C@H]1CN([C@@H](C)CO)C(=O)CCCn2cc(nn2)CO[C@@H]1CN(C)S(=O)(=O)c1ccc(-n2cccn2)cc1,4.21%
16,CCOC(=O)c1cc(-c2sc(NC(=O)c3ccccc3)nc2C)n(-c2ccc(Br)cc2)n1,4.25%
17,C[C@H]1CN([C@@H](C)CO)C(=O)CCCn2nncc2CO[C@@H]1CN(C)S(=O)(=O)c1cccc(C#N)c1,-0.38%
18,Cc1cccc(NS(=O)(=O)c2cc(Cl)ccc2Cl)n1,-4.38%
19,COc1ccccc1N1CC(C(=O)Nc2nnc(SCC(=O)NC(C)C)s2)CC1=O (configuration not stated),24.3% (active)
